The record followed here is PubChem BioAssay AID577 (University of Pittsburgh Molecular Library Screening Center, 2007).

About 120 (0.18%) of roughly 65,000 compounds were called active. The sample holds actives, similar compounds and a random draw of the others, so the mix is not that of the screen. Unmarked numbers belong to inactive results. Rule as the data show it: active = z-score below about -3; inactive = the rest.

For this assay, the target named is Genome polyprotein (West Nile virus) (UniProt P06935). The assay can be described thus: West Nile NS2B-NS3 proteinase blockers – biochemical, fluorogenic substrate, primary screen (AID 577). To be noted: WNV NS2B-NS3 protease, fluorogenic substrate Ex360/Em465; stronger effect = lower value.
Chain of Genome polyprotein (West Nile virus) (P06935 1371-1501 limits assumed): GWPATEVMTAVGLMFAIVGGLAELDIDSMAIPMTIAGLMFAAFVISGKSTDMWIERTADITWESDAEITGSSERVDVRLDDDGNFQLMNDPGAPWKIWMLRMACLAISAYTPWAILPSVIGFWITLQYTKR
Chain of Genome polyprotein (West Nile virus) (P06935 1502-1679 limits assumed): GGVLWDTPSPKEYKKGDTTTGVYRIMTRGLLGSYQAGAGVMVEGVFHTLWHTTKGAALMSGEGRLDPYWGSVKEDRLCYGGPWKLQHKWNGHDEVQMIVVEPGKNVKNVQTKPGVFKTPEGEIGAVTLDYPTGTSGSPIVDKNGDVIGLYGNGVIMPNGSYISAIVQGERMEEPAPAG
For the compound `CCOc1ccc(NC(=O)Nc2cc(C)on2)cc1`, the z-score was 0.95. With `CS(=O)(=O)c1ccc2nc(NC(=O)C3CCCCC3)sc2c1` the figure was -0.5; with `Cn1c(=O)[nH]c(=O)c2c1nc(N1CCN(CCO)CC1)n2CCSc1nc2ccccc2s1`, 0.89; with `CC1CSc2nnc(CCc3ccccc3)n21` (stereo unspecified), -0.75.

Take `COc1ccc(OC)c(-n2cc3c(=O)n(C)c(=O)n(C)c3c2)c1`: the z-score was 0.45. For `CC1CCN(Cc2nc3c(c(=O)n(C)c(=O)n3C)n2Cc2cccc3ccccc23)CC1` the value was -0.71. For `Cc1ccc(C)c(NC(=O)C2CC(=O)N(C(C)C)C2)c1` (stereo unspecified) the value was -0.7. With `Cn1cccc1Cc1nnc(SCC(=O)NCCc2ccccc2)n1-c1ccc(F)cc1` the figure was -0.68; with `O=C(CC1N=C2c3ccccc3N=C(SCc3ccccc3Cl)N2C1=O)NCc1ccco1` (stereo unspecified), 1.46; with `CCOc1ccc(OCC)c(NC(=O)CSc2nnc(Cn3cnc4ccccc43)n2C)c1`, 1.68.

As to `CCCCN=C(N)/C(C(=O)OCC)=C(\O)c1ccc(OC)cc1`, the z-score is 0.82. With `CCOC(=O)N1CCN(CC(=O)c2ccc3c(c2)CCN3)CC1` the figure was -0.8; with `O=S(=O)(NCc1ccccn1)c1ccc(F)cc1`, -0.56.

As for `COc1ccc(OC)c(S(=O)(=O)Nc2ccccc2F)c1`, the z-score is 0.89. With `CCNC(=O)N1CCNC(=O)C1CC(=O)Nc1ccc(C(=O)OCC)cc1` (stereo unspecified) the figure was -0.78; with `c1ccc(CCC2=NCCn3cccc32)cc1`, -0.03; with `Cc1ccc(NC(=O)C2CCCN(S(=O)(=O)c3c(C)noc3C)C2)c(C)c1` (stereo unspecified), -1.04. As to `Cc1cccc(-n2c(N)cc(=O)nc2SC(C)C(=O)NC2CCCCC2)c1` (stereo unspecified), the z-score was -0.09. With `CCC(C)n1[nH]c(=O)c2c(C)cc(C)nc21` (stereo unspecified) the figure was 0.11; with `Fc1ccc(OCc2nn3c(Cn4nnc5ccccc54)nnc3s2)cc1`, 1.56. For `CCOc1ccc(-c2nnc(-c3ccco3)o2)cc1` the value was -0.08; for `Cc1c(C(=O)Nc2ccccc2Cl)oc2ccc(S(=O)(=O)N3CCC4(CC3)OCCO4)cc12`, -1.64. With `CN(C)c1nc(N)nc(CSc2nnnn2-c2cccc3ccccc23)n1` the figure was -0.13; with `O=C(CC1(O)C(=O)N(CN2CCOCC2)c2ccccc21)c1ccccc1` (stereo unspecified), 2.57.

As to `Cn1c(=O)[nH]c(=O)c2c1nc(NCCCn1ccnc1)n2Cc1cccc(Br)c1`, the z-score is -0.12. For `CCn1cc(C(=O)NCc2ccc(OC)cc2OC)c(=O)c2ccc(C)nc21` the value was 0.31. Regarding `Cc1ccccc1N1CC(c2nc3ccccc3[nH]2)CC1=O` (stereo unspecified), the z-score was 1.22. With `CNC(=O)n1ccc(C(=O)N2CCCCC2)n1` the figure was 1.25; with `COc1ccc(-c2cn3ccsc3n2)cc1`, -7.48 (active).

Consider `CC1Cc2ccccc2N1C(=O)CSc1nnc(-c2ccc(S(=O)(=O)N3CCCCC3)cc2)o1` (stereo unspecified), for which the z-score is 0.94. With `Cc1cc2nc(-c3ccc(NC(=O)c4cccnc4)cc3)oc2cc1C` the figure was -0.13; with `Cc1ccc(OCC(=O)Nc2ccc(-c3nnc(-c4ccco4)o3)cc2)cc1`, -3.16 (active); with `O=c1[nH][nH]c(=O)c2cc(N3CCCC3)ccc12`, 0.92. As for `O=C(Nc1ccccc1N1CCCCC1)c1ccc2nccnc2c1`, the z-score was -0.92.

With `CC(NC(=O)c1ccc(Cl)cc1)C(=O)N1CCCCC1` (stereo unspecified), the z-score was -0.48. As for `O=S(=O)(CCc1nc2ccccc2o1)c1ccc(Cl)cc1`, the z-score was 0.84.

With `CCOC(=O)C1CCN(C(=O)CC2C(=O)N(Cc3ccccc3)C(C)c3nc4ccccc4n32)CC1` (stereo unspecified), the z-score was -0.76.

Take `COc1ccc(CCNS(=O)(=O)c2ccc(F)cc2)cc1OC`: the z-score was -0.37. Turning to `COc1ccc(NC(=O)CN(C)S(=O)(=O)c2ccccc2)cc1OC`, the z-score is -0.74. For the compound `COc1ccc(CCN=C2SCC(=O)N2C)cc1OC`, the z-score is -0.84. For `CC(C(=O)N1CCOCC1)N1c2cccc3cccc(c23)S1(=O)=O` (stereo unspecified) the value was -0.43; for `C=C(C)COc1ccc(-c2n[nH]c(C)c2-c2ccccc2OC)c(O)c1`, 0.16; for `CC(=O)C1=C(O)C(=O)N(c2ccc(S(N)(=O)=O)cc2)C1c1ccccc1F` (stereo unspecified), -0.26. For `O=C(O)Cc1ccc(NC(=O)C2CCCCC2C(=O)O)cc1` (stereo unspecified) the value was 0.69; for `Cc1cc(N2C(=O)C(=O)/C(=C(/O)c3ccc(Cl)cc3)C2c2cccc(Br)c2)no1` (stereo unspecified), 0.05; for `C[C@H](NC(=O)NCCc1ccccc1)C(=O)O`, 0.46. `CCOC(=O)N1CCC(NC(=O)C(C)n2c3ccccc3c3cnn(C)c(=O)c32)CC1` (stereo unspecified): the z-score was -0.72. For `O=C(NCC1CCCO1)C(C(=O)c1ccccc1)n1cc(Cl)ccc1=O` (stereo unspecified) the value was -0.94; for `CCOC1CCCCC1NS(=O)(=O)c1ccc(Cl)cc1` (stereo unspecified), -0.25; for `COc1cccc(-c2nc(S(=O)(=O)c3ccccc3)c(N3CCOCC3)o2)c1`, -0.88. As for `CC(C)n1c(C(O)c2ccccc2)nc2ccccc21` (stereo unspecified), the z-score was -1.05.

On to `CC(=O)Oc1ccc2c(C)c(CC(C)O)c(=O)oc2c1` (stereo unspecified), for which the z-score is 5.37.

As for `Cc1ccc(F)cc1NC(=O)c1cccc(N(C)C)c1`, the z-score is -0.19. With `Cc1cccc2nc(CNc3ccc(F)cc3)cn12`, the z-score is -0.49. On to `CCSC1(SCC)N=C(N)C2(C#N)C(c3ccccc3)NC(C)=CC12C#N` (stereo unspecified), for which the z-score was -1.23. For `CC(=O)N(Cc1cccs1)C1CCOC(C)(C)C1` (stereo unspecified) the value was 0.1.

Turning to `CCOC(=O)C1CCCN(C(=O)c2ccc(CS(=O)(=O)c3ccc(Br)cc3)o2)C1` (stereo unspecified), the z-score was -0.97. For `COc1ccc(-n2c(SCC(=O)Nc3ccc4c(c3)OCO4)nnc2C(C)N2CCCCC2)cc1` (stereo unspecified) the value was -0.67; for `CCOc1ccccc1NC(=O)c1cc(S(=O)(=O)N2CCC3(CC2)OCCO3)ccc1F`, -0.89. For `Cn1c(=O)c2[nH]c(NCC3CCCO3)nc2n(-c2ccccc2)c1=O` (stereo unspecified) the value was -0.17.

Consider `O=C(c1ccccc1)c1cccn1CC(=O)N1CCN(c2ccc(F)cc2)CC1`, for which the z-score was -1.05.
